Reference: PubChem BioAssay AID602262 (National Center for Advancing Translational Sciences (NCATS), 2012)
A number with no mark means an inactive call. Calls come from the whole dose curve; as a rule, active = well fitted curve in the direction sought with a large enough effect; inactive = no such curve, though single readings can be large or run the other way.

assay: qHTS Assay for Agonists of the Relaxin Receptor RXFP1: V1B SAR; details: HEK293 V1B cells, cAMP TR-FRET, 30 min; series mostly up to 78.1 µM; activation: at the top concentration
From the text: The relaxin hormone is involved in the variety of biological functions in normal tissues and diseases. The role of relaxin is well-established in female reproduction and parturition, mammary gland and endometrial development, maintenance of myometrial quiescence during pregnancy. Relaxin signaling through its G protein-coupled receptor (GPCR) RXFP1 results in ECM remodeling through regulation of collagen deposition, cell invasiveness, proliferation and overall tissue homeostasis. […] Recombinant human relaxin (rhRlx) is currently being tested in clinical trials as a protective agent in congestive heart failure, in treating severe preeclampsia, and as an anti-fibrotic agent in systemic sclerosis. Upon relaxin binding RXFP1 activation leads to the activation of adenylate cyclase (AC) via Gs. cAMP will activate PKA, which phosphorylates many signaling proteins. Thus, detection of cAMP increase is an easy and reliable indication of relaxin receptor activation. To screen for agonists of the relaxin receptor, a HEK293T cell line stably transfected with RXFP1 was used. RXFP1 activation was assayed by changes in cAMP levels as detected with a time-resolved fluorescence energy transfer (TR-FRET) cAMP detection kit. This assay measures activation of a cell expressing V1B, another GPCR targeted by relaxin, to determine the selectivity of compounds for RXFP1. NIH Chemical Genomics Center [NCGC] NIH Molecular Libraries Probe Production Centers Network [MLPCN] MLPCN Grant: R03 MH085705-01A1 Assay Submitter (PI): Alexander Agoulnik
This is a cell-based assay for cAMP second messenger response to screen for agonists of the RXFP2 receptor. The assay was conducted in the presence of a PDE4 inhibitor (Ro 20174). The cells were lysed and the cAMP levels were measured with a TR-FRET cAMP kit. Presence of cAMP in the cell lysate disrupts binding between the cryptate-labeled anti-cAMP and d2-labeled cAMP pair, leading to a decrease in the TR-FRET signal. Data were normalized to the controls for basal activity (buffer only) and 100% activity (29 nM porcine relaxin). The EC50 values were determined from concentration-response data modeled with the standard Hill equation 1536-well assay protocol for the HEK293 V1B cAMP assay: (1) Add 3 ul HEK293 RXFP2 cell culture. 2000 cells/well in DMEM/F12, 10% FBS, 1x Pen/Strep (dispensed offline with MultiDrop Combi). (2) Incubate 16-24 hr at 37C, 5% CO2. (3) Add 1 ul 400uM Ro20174 in DPBS, 0.05% BSA, 0.005% Tween 20. (3) Add 23 nl compounds in DMSO solution. Final concentration was 0.5 - 58 uM. (4) Incubate 30 min at 37C, 5% CO2. (5) Add 1 ul cAMP-d2 in lysis buffer (HTRF cAMP HiRange kit, CisBio). (6) Add 1 ul anti-cAMP antibody-cryptate in lysis buffer (HTRF cAMP HiRange kit, CisBio). (7) Incubate 30 min at room temperature. (6) Detect the assay plate in a ViewLux plate reader (PerkinElmer) with Ex=320 nm, Em1=615 nm and Em2=665 nm. Keywords: relaxin, RXFP1, RXFP2, G-protein coupled receptor, cAMP, agonist, high throughput screening, MLSMR, MLSCN, NIH Roadmap, qHTS and NCGC

SMILES | activation
CCOc1ccccc1S(=O)(=O)Nc1ccccc1C(=O)Nc1cccc(S(=O)(=O)C(F)(F)F)c1 | 4.37%
O=C(Nc1cccc([N+](=O)[O-])c1)c1ccccc1NC(=O)C1CCCCC1 | 1.46%
COCCNc1ccccc1C(=O)Nc1cccc(C(F)(F)F)c1 | -6.16%
COc1cccc(NC(=O)c2ccccc2NC(=O)C2CCCCC2)c1 | -6.38%
CCCCOc1ccccc1C(=O)Nc1ccccc1C(=O)Nc1cccc(S(=O)(=O)C(F)(F)F)c1 | -0.668%
CCOc1ccccc1C(=O)Nc1sccc1C(=O)Nc1cccc(S(=O)(=O)C(F)(F)F)c1 | 12.3%
COc1ccccc1C(=O)N(C)c1ccccc1C(=O)N(C)c1cccc(C(F)(F)F)c1 | -1.13%
CCOc1ccccc1C(=O)NCCC(=O)Nc1cccc(S(=O)(=O)C(F)(F)F)c1 | 3.4%
COc1ccccc1C(=O)Nc1ccccc1C(=O)Nc1cccc(S(=O)(=O)C(F)(F)F)c1 | -2.19%
Cc1ccccc1C(=O)Nc1ccccc1C(=O)Nc1cccc(C(F)(F)F)c1 | -2.4%
COc1ccccc1C(=O)Nc1ccccc1C(=O)N(C)c1cccc(C(F)(F)F)c1 | -3.58%
CCOc1ccccc1C(=O)Nc1cccnc1C(=O)Nc1cccc(S(=O)(=O)C(F)(F)F)c1 | -5.24%
Cc1ccc(NC(=O)c2ccccc2NC(=O)C2CCCCC2)cc1 | 0.657%
O=C(Nc1cccc(-c2ccccc2)c1)c1ccccc1NC(=O)C1CCCCC1 | -3.61%
COc1ccccc1C(=O)Nc1cccc(C(=O)Nc2cccc(C(F)(F)F)c2)c1 | 0.812%
CC(C)Oc1ccccc1C(=O)Nc1ccccc1C(=O)Nc1cccc(S(=O)(=O)C(F)(F)F)c1 | -0.72%
O=C(Nc1ccccc1C(=O)Nc1cccc(C(F)(F)F)c1)c1ccccc1Cl | 3.73%
O=C(Nc1cccc(C(F)(F)F)c1)c1ccccc1NC(=O)C1CC1 | 8.37%
O=C(Nc1cccc(Cl)c1)c1ccccc1NC(=O)C1CCCCC1 | -5.01%
O=C(Nc1ccccc1C(=O)Nc1cccc(C(F)(F)F)c1)c1ccccc1 | 66.3%

SMILES | activation
CCCOc1ccccc1C(=O)Nc1ccccc1C(=O)Nc1cccc(S(=O)(=O)C(F)(F)F)c1 | 0.371%
CCOc1ccccc1C(=O)Nc1ccccc1C(=O)Nc1cccc(C(F)(F)F)c1 | 7.36%
COCCOc1ccccc1C(=O)Nc1ccccc1C(=O)Nc1cccc(C(F)(F)F)c1 | -2.02%
O=C(Nc1cccc(S(=O)(=O)C(F)(F)F)c1)c1ccccc1NC(=O)C1CCCCC1 | -2.51%
O=C(Nc1cccc(SC(F)(F)F)c1)c1ccccc1NC(=O)C1CCCCC1 | 0.962%
CSc1cccc(NC(=O)c2ccccc2NC(=O)C2CCCCC2)c1 | 3.22%
COc1ccc(C(=O)Nc2ccccc2C(=O)Nc2cccc(C(F)(F)F)c2)cc1 | 3.66%
COc1ccccc1C(=O)Nc1ccccc1C(=O)Nc1cccc(C(F)(F)F)c1 | -4.34%
O=C(Nc1cccc(-c2ccccc2C(F)(F)F)c1)c1ccccc1NC(=O)C1CCCCC1 | 3.89%
COc1ccccc1Nc1ccccc1C(=O)Nc1cccc(C(F)(F)F)c1 | -2.38%
CN(C)CCOc1ccccc1C(=O)Nc1ccccc1C(=O)Nc1cccc(C(F)(F)F)c1 | 1.12%
CCOc1ccccc1-c1nc2c(C(=O)Nc3cccc(S(=O)(=O)C(F)(F)F)c3)cccc2[nH]1 | 5.06%
O=C(Nc1cccc(C(F)(F)F)c1)c1ccccc1NC(=O)C1CCCCCC1 | 3.2%
O=C(Nc1cccc(C(F)(F)F)c1)c1ccccc1NC(=O)C1CCCCC1 | 1.32%
COc1cccc(OC)c1C(=O)Nc1ccccc1C(=O)Nc1cccc(C(F)(F)F)c1 | -1.17%
CCOc1ccccc1C(=O)Nc1ccccc1CNc1cccc(S(=O)(=O)C(F)(F)F)c1 | 2.87%
COc1cccc(C(=O)Nc2ccccc2C(=O)Nc2cccc(C(F)(F)F)c2)c1 | 1.57%
CCC(CC)C(=O)Nc1ccccc1C(=O)Nc1cccc(C(F)(F)F)c1 | 1.55%
CCOc1ccccc1C(=O)Nc1ccncc1C(=O)Nc1cccc(S(=O)(=O)C(F)(F)F)c1 | 4.28%
O=C(Nc1ccc(C(F)(F)F)cc1)c1ccccc1NC(=O)C1CCCCC1 | 2.37%
